Screening results as filed in PubChem BioAssay.
ANO1 activ = TMEM16A chloride channel activators or potentiators, primary screen, cell-based, HTS | B-score at 10 µM | HEK293 TMEM16A/YFP-H148Q/I152L, iodide quench fluorescence; stronger effect = lower value | AID 623877, 2012 | 340,000 tested, 0.3% active;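 active = fluorescence-ratio B-score plate-corrected deviation score at least 3 library SD below zero, with starting fluorescence score within 5 deviations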;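 also: channel opened by trigger with iodide after compound preincubation; score built on the fluorescence ratio of max minus min over baseline; more negative score means more quench and so TMEM16A activation or potentiation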
Kir21 inh = inhibitors of mouse Kir2.1 inward-rectifier potassium channel. 310,000 tested, 0.85% active. Inward rectifier potassium channel 2 (Mus musculus), P35561. AID 1672, 2009. HEK293-Kir2.1, FluxOR thallium flux fluorescence; stronger effect = lower value. B-score at 10 µM;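 active = fluorescence ratio B-score at or below minus 3 SD of library scores, with starting-brightness B-score within 2 SD, cut at about -4.2 in these data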;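 also: channel flux triggered by added potassium and thallium sulfate stimulus; B-score of peak minus minimum fluorescence over baseline after thallium stimulus; more negative B-score means stronger Kir2.1 block with less thallium influx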
ANO1 block = TMEM16A chloride channel inhibitors, primary screen, cell-based, HTS. HEK293 TMEM16A/YFP iodide influx fluorescence, ionomycin. 310,000 tested, 1.2% active. normalized B-score (activity score, 25-100; higher = stronger inhibition) at 10 µM. Anoctamin-1 (Mus musculus), Q8BHY3. AID 588511, 2011;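 active = ratio plate-corrected score three or more library SD toward inhibition, starting fluorescence score within five deviations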;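 also: score derived from kinetic fluorescence span divided by baseline fluorescence per well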
CHT block = inhibitors of human choline transporter CHT; High affinity choline transporter 1 (Homo sapiens), Q9GZV3; CHT-expressing cells, membrane potential dye, choline response; stronger effect = lower value; B-score at 10 µM; 310,000 tested, 0.86% active;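 active = B-score over 3 SD under the library average, and starting fluorescence ratio not unusually high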;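 also: choline stimulus applied at its EC90 after an EC20 pre-addition; B-score computed on integrated fluorescence ratio after choline addition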
Rce1 inhib = yeast Rce1p protease inhibitors, primary screen, biochemical, fluorescence, cell-free homogeneous; CAAX prenyl protease 2 (Saccharomyces cerevisiae (strain ATCC 204508 / S288c)), Q03530; yeast membranes, quenched prenylated peptide cleavage fluorescence; calls only; 290,000 tested, 0.27% active;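 active = fall in fluorescence gain of 50% or more versus controls, with final raw signal at or below 3038400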;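 also: plate controls were neutral control wells for no effect and wells lacking membranes for full effect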
CHT allo act = CHT positive allosteric modulators, primary screen, cell-based, membrane potential dye, choline EC20. CHT-expressing cells; stronger effect = higher value; LV-AA mutant CHT in HEK293 cells. B-score at 10 µM. 310,000 tested, 0.49% active. AID 488977, 2010;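 active = initial fluorescence not abnormally high and integrated response B-score, plate-corrected, over 3 SD above library mean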
TMEM16A reconf = TMEM16A chloride channel inhibitors, confirmation, cell-based, re-confirmation; shares compounds with ANO1 block; HEK293 TMEM16A/YFP-H148Q, iodide quench fluorescence; ionomycin added to raise cell calcium; inhibition, % at 10 µM; 2,300 tested, 39% active; AID 652189, 2013;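 active = mean duplicate percent inhibition, scaled so buffer wells are 0 and the reference blocker 100, over three buffer SD above buffer mean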
HEK293 Ca mobil = calcium mobilization in TMEM16A/YFP HEK293 cells, confirmation, counter-screen for TMEM16A inhibitor project; 2,300 tested, 2% active; Fluo4 calcium mobilization; calcium response (% of ionomycin), % at 10 µM; shares compounds with ANO1 block;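 active = duplicate-averaged calcium signal over 20% of the ionomycin maximum, relative to buffer baseline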;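 also: each well's signal is peak minus trough fluorescence divided by its pre-addition baseline; 0% = buffer wells and 100% = ionomycin wells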
YFP-HEK293 quench = iodide YFP quench changes in parental YFP-HEK293, counter-screen for TMEM16A inhibitor project, cell-based; shares compounds with ANO1 block; ionomycin; YFP ratio F(max-min)/F0 at 10 µM; 2,300 tested, under 10 active;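 active = yellow fluorescent protein signal ratio exceeding the buffer control mean by over 5 SD of those controls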;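 also: ratio is mean of duplicate wells from kinetic YFP trace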
ClC-1 inh = ClC-1 chloride channel inhibition, selectivity assay for TMEM16A inhibitor project, cell-based, voltage-dependent ClC-1; shares compounds with ANO1 block; CHO ClC-1-YFP, iodide influx fluorescence quench; iodide control reads 0, buffer control 100; ratio percent, % at 10 µM; 2,300 tested, under 10 active; AID 652236, 2013;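 active = duplicate-mean ratio percent above the mean of iodide-only control wells, which defines zero, plus 5 of their SD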;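 also: higher percent means stronger block of ClC-1 iodide influx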
Active calls of the source: *. Compounds with a hit are over-represented: about 3.2% of the library has one in this group of screens.

What do the screens show for `CN(C)c1ccc(C(c2ccc(N(C)C)cc2)c2ccc([N+](=O)[O-])cc2)cc1`?
ANO1 activ: inactive; Kir21 inh: 0.07; ANO1 block: inactive; CHT block: inactive; CHT allo act: inactive

Results for COc1ccc(CNC(=O)C2CCCN(S(=O)(=O)c3c(C)noc3/C=C/N(C)C)C2)cc1 (configuration not stated) ?
ANO1 activ: inactive; Kir21 inh: -0.36; ANO1 block: inactive; CHT block: inactive; Rce1 inhib: inactive; CHT allo act: inactive

Results for Cc1cc(/C=N/n2cnnc2)c(C)n1-c1ccc(OCc2ccc(Cl)cc2)cc1 ?
ANO1 activ: inactive; Kir21 inh: 1.2; ANO1 block: 100*; CHT block: inactive; Rce1 inhib: inactive; CHT allo act: inactive; TMEM16A reconf: 24%*; HEK293 Ca mobil: inactive; YFP-HEK293 quench: -1.1; ClC-1 inh: -19

Results for Cc1ccccc1NC(=O)CCCSc1nc2ccccc2s1 ?
ANO1 activ: inactive; Kir21 inh: 0.25; ANO1 block: 100*; CHT block: inactive; Rce1 inhib: inactive; CHT allo act: inactive; TMEM16A reconf: inactive; HEK293 Ca mobil: inactive; YFP-HEK293 quench: -0.85; ClC-1 inh: -12

How did Cc1nnc(SCC(=O)c2cc(C)n(-c3ccc4c(c3)OCO4)c2C)s1 do in these assays?
ANO1 activ: -6.1*; Kir21 inh: -2.6; ANO1 block: 25*; CHT block: inactive; Rce1 inhib: inactive; CHT allo act: inactive; TMEM16A reconf: inactive; HEK293 Ca mobil: 21%*; YFP-HEK293 quench: -1.1; ClC-1 inh: -11

How did Cc1cc(OC(C)C(=O)NCCCN2CCCC2=O)c2c(C)c(C)c(=O)oc2c1 (configuration not stated) do in these assays?
ANO1 activ: inactive; Kir21 inh: -0.75; ANO1 block: inactive; CHT block: inactive; Rce1 inhib: inactive; CHT allo act: inactive

What do the screens show for `C=CCOC(=O)C1=C(C)NC(C)=C(C(=O)OCC=C)C1c1ccco1`?
ANO1 activ: inactive; Kir21 inh: -0.41; ANO1 block: inactive; CHT block: inactive; Rce1 inhib: inactive; CHT allo act: inactive; TMEM16A reconf: inactive; HEK293 Ca mobil: inactive; YFP-HEK293 quench: -0.96; ClC-1 inh: -4

Results for N#Cc1nc(-c2cccc(Cl)c2)oc1N1CCC(C(N)=O)CC1 ?
ANO1 activ: inactive; Kir21 inh: 0.13; ANO1 block: inactive; CHT block: inactive; Rce1 inhib: inactive; CHT allo act: inactive

How did COc1cccc(Oc2cn[nH]c2-c2ccc(OC)cc2O)c1 do in these assays?
ANO1 activ: inactive; Kir21 inh: -1.5; ANO1 block: 25*; CHT block: inactive; Rce1 inhib: inactive; CHT allo act: inactive; TMEM16A reconf: 20%*; HEK293 Ca mobil: inactive; YFP-HEK293 quench: -1.3; ClC-1 inh: -13

How did COC(=O)c1cc(C)sc1NC(=O)CN1CCN(C(=O)C2CCCO2)CC1 (configuration not stated) do in these assays?
ANO1 activ: inactive; Kir21 inh: 0.01; ANO1 block: inactive; CHT block: inactive; Rce1 inhib: inactive; CHT allo act: inactive

What do the screens show for `COC(=O)CCn1c(C)cc(C(=O)COc2ccccc2C(N)=O)c1C`?
ANO1 activ: inactive; Kir21 inh: -1.1; ANO1 block: inactive; CHT block: inactive; Rce1 inhib: inactive; CHT allo act: inactive; TMEM16A reconf: 21%*; HEK293 Ca mobil: inactive; YFP-HEK293 quench: -1.2; ClC-1 inh: -8

How did CCc1ccc(C(=O)OCC(=O)c2c(N)n(CC(C)C)c(=O)n(C)c2=O)cc1 do in these assays?
ANO1 activ: inactive; Kir21 inh: 1.8; ANO1 block: 25*; CHT block: inactive; Rce1 inhib: inactive; CHT allo act: inactive; TMEM16A reconf: inactive; HEK293 Ca mobil: inactive; YFP-HEK293 quench: -0.88; ClC-1 inh: -10

Results for C#CCN(C(=O)c1cc(COc2cccc(C(F)(F)F)c2)on1)C1CCCCC1 ?
ANO1 activ: inactive; Kir21 inh: -0.31; ANO1 block: 100*; CHT block: inactive; Rce1 inhib: inactive; CHT allo act: inactive; TMEM16A reconf: 54%*; HEK293 Ca mobil: inactive; YFP-HEK293 quench: -0.99; ClC-1 inh: -18

Results for C[C@@H]1CCCCCCCCC(=O)OCCN(C(=O)OC(C)(C)C)[C@H](C)CCCCCCCCC(=O)OCCN(C(=O)OC(C)(C)C)[C@H](C)CCCCCCCCC(=O)OCCN(C(=O)OC(C)(C)C)[C@H](C)CCCCCCCCC(=O)OCCN1C(=O)OC(C)(C)C ?
ANO1 activ: inactive

Results for CN(C)c1nccc(N(Cc2ccccc2)Cc2ccccc2)c1C#N ?
ANO1 activ: inactive; Kir21 inh: 0.09; ANO1 block: 25*; CHT block: inactive; Rce1 inhib: inactive; CHT allo act: inactive; TMEM16A reconf: inactive; HEK293 Ca mobil: inactive; YFP-HEK293 quench: -1.2; ClC-1 inh: -8

What do the screens show for `CCCCN(Cc1ccccc1)S(=O)(=O)c1cc(Br)cc2c1N(C(C)=O)C(C)C2` (configuration not stated)?
ANO1 activ: inactive; Kir21 inh: -0.08; ANO1 block: 25*; CHT block: inactive; Rce1 inhib: inactive; CHT allo act: inactive; TMEM16A reconf: inactive; HEK293 Ca mobil: inactive; YFP-HEK293 quench: -0.98; ClC-1 inh: -12

How did CCOc1ccc(CC(=O)C2=C(N3CCOCC3)CC(C)(C)CC2=O)cc1OCC do in these assays?
ANO1 activ: inactive; Kir21 inh: -2.1; ANO1 block: inactive; CHT block: inactive; Rce1 inhib: inactive; CHT allo act: inactive

Results for Cc1cc(C(=O)CSc2nnc(-c3cccs3)o2)c(C)n1-c1ccccc1 ?
ANO1 activ: inactive; Kir21 inh: 1.4; ANO1 block: 100*; CHT block: inactive; Rce1 inhib: inactive; CHT allo act: inactive; TMEM16A reconf: inactive; HEK293 Ca mobil: inactive; YFP-HEK293 quench: -1.3; ClC-1 inh: -6
